From PubChem BioAssay AID720518 (National Center for Advancing Translational Sciences (NCATS), 2013)
Inconclusive results are not listed. A call without a number means that no potency is given here. Activity calls are given as the source filed them. The call rests on the fitted dose curve.

Experiment: qHTS for Inhibitors of Cell Surface uPA Generation: Wild-type Protective Antigen (WT-PrAg) Counterscreen for Cherry-picked Compounds
Settings: cells, WT protective antigen toxicity counterscreen; series mostly up to 115 µM

SMILES | Potency
Cc1cccc(-c2nc(CS(=O)CC(=O)NCc3cccs3)c(C)o2)c1 (stereo not given) | inactive
O=C(C1=C[C@H](c2ccccc2)C[C@H](OCCCCO)O1)N1CCN(Cc2ccc3c(c2)OCO3)CC1 | inactive
CCCCCOC(=O)Nc1nnc(CCCCC)s1 | inactive
COc1ccc(C(=O)c2sc(Nc3ccccc3)nc2N)cc1 | inactive
COc1cc(SC)ccc1C(=O)OCc1nc2ccsc2c(=O)[nH]1 | inactive
O=C(C[n+]1ccccc1)Nc1ccccc1C(F)(F)F | inactive
COc1ccc(NC(=O)CCNS(=O)(=O)c2ccccc2F)cc1S(=O)(=O)N1CCOCC1 | inactive
CC(OC(=O)c1cccc(-n2cnnn2)c1)C(=O)Nc1ccc(F)c(F)c1F (stereo not given) | inactive
Cn1cc(SCC(=O)Nc2nccs2)c2ccccc21 | inactive
COCCN(C(=O)CSc1nnc(-c2ccncc2)n1C)c1c(N)n(CC(C)C)c(=O)[nH]c1=O | inactive
CC(/C=C/C1(O)C(C)CC(O)CC1(C)C)OC1OC(CO)C(O)C(O)C1O (stereo not given) | inactive
COc1ccc(N(C(C)C(=O)NN=C2CCCC2)S(C)(=O)=O)cc1 (stereo not given) | inactive
O=C(CCN1CCN(c2ccccc2F)CC1)Nc1ccc(F)cc1 | inactive
O=C1CCCC/C1=C\Nc1ccc(S(=O)(=O)Nc2cnc3ccccc3n2)cc1 | inactive
CCOC(=O)C1CCN(CC(=O)Nc2cc(C)nn2-c2nc3ccccc3s2)CC1 | inactive
COc1ccc(-n2ncc3c(=O)n(CC(=O)NC(C)C)cnc32)cc1 | inactive
O=C(N/N=C/c1cccnc1)c1ccccc1[N+](=O)[O-] | inactive
CCOc1cc(/C=C(\C#N)C(=O)NCc2cccnc2)ccc1O | inactive
COc1cc(/C=N/NC(=O)c2cc(-c3ccco3)nc3ccccc23)cc(OC)c1O | inactive
Cc1nc(N2CCN(c3ccc(Cl)cc3)CC2)[nH]c(=O)c1C | inactive

SMILES | Potency
Nc1cc(=O)[nH]c(SCC(=O)Nc2cccc([N+](=O)[O-])c2)n1 | inactive
O=C(Nn1cnnc1)c1ccc(Cl)cc1 | inactive
C=CC1=C(C(=O)O)N2C(=O)[C@@H](NC(=O)/C(=N\O)c3csc(N)n3)[C@H]2SC1 (stereo in doubt) | inactive
CN(/N=C/c1cc(Cl)cc(Cl)c1O)C(=S)NC(C)(C)C | inactive
OCCN(Cc1ccccc1)CC(O)COc1ccc2c(c1)OCO2 (stereo not given) | inactive
Cc1ccc(C(=O)NC(=S)Nc2ccc3[nH]c(=O)[nH]c3c2)c(C)c1 | inactive
O=C(NC(=O)c1ccccc1)Nc1cccc(S(=O)(=O)N2CCCCC2)c1 | inactive
COc1cc(N/C(N)=N/c2nc(C)cc(C)n2)cc(OC)c1 | inactive
CCC(C(=O)NCc1ccc(C)cc1)c1ccccc1 (stereo not given) | inactive
O=c1[nH]c(SCc2cccc(Cl)c2)nc2ccccc12 | inactive
CCC(CC)Nc1ccc(C(CC(N)=O)NC(=O)Cc2ccc(Br)cc2)cc1[N+](=O)[O-] (stereo not given) | inactive
c1csc(CN2CCOCC2)c1 | inactive
Cc1[nH]c2ccccc2c1C(=O)C(C)OC(=O)c1ccccc1NCCO (stereo not given) | inactive
COc1ccc(S(=O)(=O)N2CCOCC2)cc1NC(=O)CN1C(=O)NC2(CCCC2)C1=O | inactive
COc1cc(F)ccc1S(=O)(=O)n1c(C)nc2ccccc21 | inactive
Cc1cc(C)cc(S(=O)(=O)c2cn(C)c3cc(N4CCN(C)CC4)c(F)cc3c2=O)c1 | inactive
CN(C(=O)CCn1c(=S)oc2ccccc21)c1ccc(F)cc1 | inactive
Cc1ccc([C@H]2C(C(=O)O)=CC[C@@H](c3cccc(C)c3)N2S(=O)(=O)c2ccc(C)cc2)cc1 | inactive
NS(=O)(=O)c1ccc(CCNC(=O)c2ccc(Cl)s2)cc1 | inactive
O=C(CN1CCN(Cc2ccc(Cl)cc2)C1=O)NCc1cccs1 | inactive
